# Test results: PubChem BioAssay (NCI)
# This is part of a sample that, as a whole, favours compounds with a hit. Of some 83,000 tested, about 20% had one in any assay.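 Plates (96-well) were seeded with cells, treated with compound at one concentration, and incubated for 48 hours before percent growth was determined.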 Values without a mark were called inactive. Activity calls are given as the source filed them. Rule for the calls: active = growth percent below 10; inactive = the rest.
# How the values were obtained:
# Test in all cases: NCI-60 one-dose screen, 48 h (100 = growth as untreated, 0 = no growth, -100 = all killed)
# Conditions in all cases: 10 µM unless noted
# DU-145 prostate = test system: DU-145 prostate
# K-562 leukemia = test system: K-562 leukemia
# MALME-3M melanoma = test system: MALME-3M melanoma
# MDA-MB-231 breast = test system: MDA-MB-231 breast
# RXF 393 renal = test system: RXF 393 renal
# SF-268 CNS = test system: SF-268 CNS
# SF-295 CNS = test system: SF-295 CNS
# SF-539 CNS = test system: SF-539 CNS
# UACC-257 melanoma = test system: UACC-257 melanoma
# M14 melanoma = test system: M14 melanoma
# HCT-15 colon = test system: HCT-15 colon
# HT29 colon = test system: HT29 colon
# SNB-75 CNS = test system: SNB-75 CNS
# SNB-19 CNS = test system: SNB-19 CNS
# U251 CNS = test system: U251 CNS
# PC-3 prostate = test system: PC-3 prostate
# SK-MEL-5 melanoma = test system: SK-MEL-5 melanoma
# UACC-62 melanoma = test system: UACC-62 melanoma
# LOX IMVI melanoma = test system: LOX IMVI melanoma
# SK-MEL-28 melanoma = test system: SK-MEL-28 melanoma
SMILES,growth (DU-145 prostate),growth (K-562 leukemia),growth (MALME-3M melanoma),growth (MDA-MB-231 breast),growth (RXF 393 renal),growth (SF-268 CNS),growth (SF-295 CNS),growth (SF-539 CNS),growth (UACC-257 melanoma),growth (M14 melanoma),growth (HCT-15 colon),growth (HT29 colon),growth (SNB-75 CNS),growth (SNB-19 CNS) [%],growth (U251 CNS),growth (PC-3 prostate),growth (SK-MEL-5 melanoma),growth (UACC-62 melanoma),growth (LOX IMVI melanoma),growth (SK-MEL-28 melanoma)
COc1cccc(-c2nc3sccn3c2-c2ccnc(NCCNS(=O)(=O)c3ccc(C(F)(F)F)cc3)c2)c1,49.4%,25.7%,42.2%,70.1%,34%,35.8%,27.7%,53.7%,39.2%,38.4%,33%,35.7%,38.1%,56.5,42.1%,16.8%,14.9%,38.9%,46.3%,57.8%
COC(=O)/C=C1\S/C(=N\NS(=O)(=O)c2ccc(C)cc2)N(c2ccccc2)C1=O,105%,84.5%,110%,109%,111%,98%,105%,100%,99.5%,107%,98.7%,117%,83.8%,97,102%,96.4%,100%,95.2%,98.7%,104%
O=C(Nc1ccccc1-c1nc2ccccc2c(=O)[nH]1)c1cc2ccccc2[nH]1,102%,94.1%,107%,79.7%,98.4%,91.9%,91.3%,89.5%,83.4%,91.7%,98.6%,91.6%,63%,93.4,92.3%,78.3%,81.2%,84.9%,88%,99.9%
N#Cc1nc2c(S(=O)(=O)c3ccc(Cl)cc3)c(N)n(Nc3cccc(Cl)c3)c2nc1C#N,16.2%,25.9%,25.3%,58.8%,46.3%,53.8%,48.9%,38.9%,47.9%,79%,91.2%,69.5%,55.9%,64.6,40%,-56.8% (active),42.8%,49.2%,61.3%,26.1%
Cc1cccc(NC(=O)N/C(N)=N/c2nc(C)c(C)s2)c1,71.6%,10.7%,58.5%,65.2%,78.2%,75.1%,48.6%,56.7%,62.2%,28.1%,22.2%,18.9%,-3.93% (active),65.4,45%,62%,59.2%,49.1%,42.7%,60.7%
CC(=O)N1C(=S)NC(=O)C1Cn1c(-c2ccccc2)nc2ccccc21 (stereo unspecified),110%,101%,101%,90.4%,96.5%,99.2%,105%,97.1%,107%,103%,98.3%,107%,76.2%,93.3,101%,97.8%,99.1%,91.5%,95.8%,106%
COc1cccc(-c2nn(-c3ccccc3)cc2-c2ccnc(NCCNC(=O)Nc3ccccc3)c2)c1,65.9%,28.2%,77.8%,47.9%,63.5%,60.9%,54.4%,83.6%,42.9%,35.7%,39.3%,29.6%,67.7%,66.5,36.8%,30.8%,46.1%,51.5%,44.4%,77.7%
O=[N+]([O-])c1ccc(C2CC(c3ccccc3)=Nc3ccccc3S2)cc1 (stereo unspecified),107%,32.4%,107%,101%,116%,98%,119%,101%,108%,104%,97.6%,97.4%,57.2%,85.8,62.5%,88.1%,87.5%,84.7%,64.3%,116%
CNC(=O)NCC1OC(n2cnc3c(NC(=O)Nc4ccccc4)ncnc32)C(O[Si](C)(C)C(C)(C)C)C1CC(=O)N(C)OC (stereo unspecified),25.3%,16.1%,12.3%,15.2%,-68.2% (active),33.2%,-41.2% (active),0.123% (active),5.59% (active),34.4%,11.9%,-25.5% (active),-7.28% (active),37.2,-15.2% (active),-20.8% (active),25.9%,34.4%,18.6%,7.73% (active)
C=C1C(=O)O[C@H]2[C@H]1CC/C(COC(=O)C(=O)c1c[nH]c3ccccc13)=C\CC[C@@]1(C)O[C@@H]21,-31.4% (active),-4.12% (active),-63.1% (active),-56.8% (active),-89.1% (active),-46.3% (active),56.6%,-65.3% (active),-69.3% (active),-57.2% (active),-42.9% (active),-55.3% (active),-55% (active),30.3,-82.3% (active),-66.8% (active),-89.6% (active),-82.2% (active),-81.1% (active),-54% (active)
NC(=O)c1ccc[n+]([C@@H]2O[C@H](COP(=O)([O-])OP(=O)(O)OC[C@H]3O[C@@H](n4cnc5c(N)ncnc54)[C@H](O)[C@@H]3O)[C@@H](O)[C@H]2O)c1,105%,109%,115%,98%,125%,104%,108%,90.3%,108%,104%,97.3%,106%,104%,110,99.5%,114%,112%,119%,92.9%,103%
COC(=O)CCC1=C(C)C2=NC1=CC1=NC(=CC3=NC(=Cc4[nH]c(/c(=C(/C)O)c4C)=C2)C(C(C)=O)=C3C)C(C)=C1CCC(=O)OC,110%,112%,96%,103%,112%,98.9%,104%,97.7%,90.3%,108%,99.8%,107%,90.6%,97.3,98.9%,83.7%,–,97.2%,96%,115%
O=C(/C=C/c1ccc(Cl)nc1)c1ccc(Cl)cc1Cl,108%,7.65% (active),105%,107%,104%,102%,91.1%,107%,94.5%,97.6%,69.2%,75.8%,108%,88.3,64%,101%,–,97.2%,6.52% (active),101%
OC(COc1ccccc1Cl)COc1ccccc1Cl,116%,100%,96.8%,101%,96.7%,97.3%,104%,95.5%,120%,93.2%,86.1%,92.5%,85.4%,108,91.5%,95.9%,–,92%,85.3%,94.2%
COc1cccc(Nc2nccc(Nc3ccc4[nH]ncc4c3)n2)c1,-59.1% (active),-9.77% (active),-48.7% (active),15%,18.4%,26.3%,16.2%,13.9%,11.2%,-74.2% (active),-26.6% (active),-58.3% (active),30.3%,24.1,-93.7% (active),-81.2% (active),–,-56.7% (active),-66.9% (active),-42.6% (active)
